This is part of a sample that, as a whole, favours compounds with a hit. Of some 83,000 tested, about 20% had one in any assay.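 Testing used 96-well plates and a 48-hour single-concentration exposure. Example: -40 means 40% of the starting cells died.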 A number with no mark means an inactive call. Active and inactive are the calls of the source.
Each compound was assayed on OVCAR-3 ovarian (assay: NCI-60 one-dose screen, 48 h (100 = growth as untreated, 0 = no growth, -100 = all killed)). Settings: 10 µM unless noted.
Experimental: Growth inhibition of the OVCAR-3 human tumor cell line is measured as a screen for anti-cancer activity. Cells are grown in 96 well plates and exposed to the test compound for 48 hours. Compounds are tested at a single concentration, which is 10^-5 M for most compounds. The reported endpoint is percent growth (GI% or GIPRCNT), where numbers from 0 - 100% represent growth inhibition, and numbers from -100% - 0 represent cell death. For example, a value of 40 represents 60% growth inhibition. A value of 0 means no net growth occurred over the course of the experiment. A value of -40 indicates 40% of cells at the beginning of the experiment died by the end of the experiment. A value of -100 means all cells are dead at the end of the experiment.
NCI-60 Human Tumor Cell Lines Screen was performed using the standard one-dose NCI protocol, which is described in more detail at https://dtp.cancer.gov/discovery_development/nci-60/default.htm.
Compounds with GIPRCNT values below 10 were considered active. Activity score was based on GIPRCNT using the following formula: […]
Score is 0 for GIPRCNT values of 100 or above, 50 for GIPRCNT values of 0, and 100 for GIPRCNT values of -100.
Compound `COC(=O)c1cccc(NC(=O)c2ccc(-c3cccc(N)c3)o2)c1` has a growth of 107%. Compound `COc1ccc(-n2nc(C)c3c(Nc4ccc(NC(=O)Nc5c(Cl)cccc5Cl)cc4)ncnc32)cc1` has a growth of 40.8%. `C=C1c2nc3ccccc3n2C=C(c2ccc(OC)cc2)N1Cc1ccccc1` was tested, and the growth was 85.4%. With `N#C/C(=C\c1ccc(-c2ccc(Cl)c(Cl)c2)o1)c1nc(-c2ccco2)cs1` the growth was 81.1%. Compound `NCCNc1nc(Nc2ccc(-c3nc4ccccc4[nH]3)cc2)c2cn[nH]c2n1` has a growth of 83.9%. `CSc1nc(NCCO)c(C#N)c(-c2cccc([N+](=O)[O-])c2)n1` gave a growth of 112%. `C=CC(=O)Nc1cccc(-c2nc(SC)nc(Nc3cccc(OC)c3)c2C#N)c1` gave a growth of 52.1%. Compound `C=C(C)[C@@H]1CC[C@]2(C(=O)OC)CC[C@]3(C)[C@H](CC[C@@H]4[C@@]5(C)C/C(=C/c6ccc(OC)cc6)C(=O)C(C)(C)[C@@H]5CC[C@]43C)[C@@H]12` has a growth of 86.7%. With `O=C1c2cc3c(cc2-c2c1c1ccc(F)cc1c(=O)n2C[C@H](O)[C@H](O)[C@H](O)CO)OCO3` the growth was -17% (active). With `Brc1ccc(-c2csc(Nc3ccccn3)n2)cc1` the growth was 82.9%. In the case of `O=C1/C(=C/N2N=C(c3ccc4ccccc4c3)CC2c2ccccc2O)SC(=S)N1c1cccnc1` (stereo not given), the growth is reported as 7.76% (active). For `COc1ccc(CN2c3ccccc3Sc3ccccc32)c(C(F)(F)F)c1`, the growth was 5.59% (active). `C=CC(=O)Nc1cccc(-c2nc(SC)nc(Nc3ccccc3OC)c2C#N)c1` gave a growth of 23.4%. With `CCn1c(Cc2ccccc2Nc2c(Cl)cccc2Cl)nnc1SCC(=O)NN1C(=O)/C(=C/c2cc(OC)c(O)c(OC)c2)SC1=S` the growth was 7.37% (active). Compound `COc1cccc(-c2nc3sccn3c2-c2ccnc(NCCNS(=O)(=O)c3ccccc3)c2)c1` has a growth of 42.2%. `O=c1cc(/C(=C2/C=CC=N2)c2ccc[nH]2)c2cc(Cl)ccc2o1` was tested, and the growth was -20.3% (active). `CCOc1nc(-c2ccccc2)cc2c(O)c(C(=O)N/N=C/c3ccc(O)cc3O)[nH]c(=O)c12` showed a growth of 30.9%. Compound `Oc1ccccc1-c1nnc(CNc2ccc(Cl)cc2)o1` has a growth of 26.1%. Compound `CCCCCCN(CCCCCC)C(=N)c1ccnc2ccccc12` has a growth of 69.3%. Work on `COc1ccc2c(c1)CC/C(=C\c1cncc(Br)c1)C2=O` yielded a growth of 95.9%. Work on `O=C(Cc1ccccc1Nc1c(Cl)cccc1Cl)NN1C(=O)/C(=C/c2ccc(Br)cc2)SC1=S` yielded a growth of 109%. In the case of `COc1cc(/C=C/C(=O)c2cccnc2Nc2ccc(F)cc2)cc(OC)c1OC`, the growth is reported as 16.1%. `FC(F)(F)Oc1ccc2nc3nc4ccc[nH]c4cc3c2c1` showed a growth of 98.2%. `COc1cccc(-c2nc(SCC(=O)Nc3ccc(C(=O)/C=C/c4ccc(OC)c(OC)c4)cc3)[nH]c(=O)c2C#N)c1` was tested, and the growth was 83.6%. With `O=C1/C(=C/c2ccccc2O)N=C2SCCCN12` the growth was 92.9%. `COc1ccc(/C=C(\C#N)C(=O)Nc2cccc(Nc3nc(SC)nc(-c4cccc([N+](=O)[O-])c4)c3C#N)c2)cc1OC` gave a growth of 112%. `Cn1c(NCCc2ccc(O)c(O)c2)nc2c1c(=O)n(Cc1ccc(Br)cc1)c(=O)n2C` showed a growth of 69.4%. For `c1csc(C2=NN3C(C2)c2ccccc2OC3c2ccncc2)c1` (stereo not given), the growth was 98.9%. In the case of `O=C1/C(=C/c2ccc(Cl)cc2)SC(=S)N1CCc1ccc(O)cc1`, the growth is reported as 98.2%. `Cc1cc(C)nc(SC2=C(Nc3ccc(C)c(Cl)c3)C(=O)N(Cc3ccccc3)C2=O)n1` was tested, and the growth was 69% [30 µM]. In the case of `CN1CCN(c2nc(NCCCCNc3ccnc4cc(Cl)ccc34)c3ccccc3n2)CC1`, the growth is reported as 76.6%. Work on `CC(C)CC1C(=O)N2CCC[C@H]2C2(O)O[C@](NC(=O)C3C=C4c5cccc6[nH]c(Br)c(c56)C[C@H]4N(C)C3)(C(C)C)C(=O)N12` (stereo not given in full) yielded a growth of 61.5%. Compound `O=C(/C=C/c1cc(CN2CCOCC2)c(O)c2ncccc12)c1cc(CN2CCOCC2)c(O)c2ncccc12` has a growth of 23.6%. `COc1cc(C(=O)Oc2ccccc2OC(=O)c2cc(OC)c(OC)c(OC)c2)cc(OC)c1OC` was tested, and the growth was 97.7%. `COc1ccc(CCNc2nc3c(c(=O)n(Cc4ccc(Br)cc4)c(=O)n3C)n2C)cc1OC` was tested, and the growth was 98.4%. With `O=c1cc(CSc2nnc(SCc3cc(=O)oc4c3ccc3ccccc34)o2)c2ccc3ccccc3c2o1` the growth was 105%. Compound `O=C1NC(=S)N[C@H]1CC(=O)n1cnc2ccccc21` has a growth of 110%. `CC1=C[C@H]2c3c(c(O)c(O)c4oc(-c5ccccc5)cc(=O)c34)[C@H](c3cc(O)c(O)c4oc(-c5ccccc5)cc(=O)c34)[C@H]2C(C)(C)C1` was tested, and the growth was 7.79% (active). In the case of `O=C1c2ccccc2C(=O)c2c(N=Nc3[nH]c(=S)[nH]c3O)cccc21`, the growth is reported as 1.75% (active). For `CCOC(=O)c1c(C(=O)OCC)c2cc(-c3ccn4c(C(=O)c5ccccc5)c(C(=O)OCC)c(C(=O)OCC)c4c3)ccn2c1C(=O)c1ccccc1`, the growth was 95%.
